What all share (assay): NCI-60 one-dose screen, 48 h (100 = growth as untreated, 0 = no growth, -100 = all killed)
Settings in all cases: 10 µM unless noted

Assay [1] deals with T-47D breast.
Assay [2] deals with BT-549 breast.
Assay [3] concerns MDA-MB-435 melanoma.
Assay [4] relates to SW-620 colon.
Assay [5] deals with MCF7 breast.
The subject of assay [6] is HCT-116 colon.
Assay [7] deals with HCC-2998 colon.
The test system of assay [8] is KM12 colon.

Molecules are shown by their SMILES. This is part of a sample that, as a whole, favours compounds with a hit. Of some 83,000 tested, about 20% had one in any assay.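 Interpretation: 100, growth as untreated; towards 0, rising growth inhibition; 0, no net growth; 0 to -100, cell death. Compounds scoring below 10 were considered active.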 Values without a mark were called inactive. Active and inactive are the calls of the source.

16 compounds from PubChem BioAssay (NCI) can be followed below.

Take `CN1CCN(CCCNC(=O)c2c3c(n4ccccc24)C(=O)c2ncccc2C3=O)CC1`: the growth is -4.38% (active) in assay [1]; 54.8% in assay [2]; -81.1% (active) in assay [3]; -5.63% (active) in assay [4]; -43.8% (active) in assay [5]; -16.4% (active) in assay [6]. For the same compound, the growth in assay [7] was -32.2% (active); in assay [8], 11.3%.
Turning to `CNC1=C(Br)C(=O)c2c(C(=O)OC)c(C)nc(C)c2C1=O`, the growth is 62.8% in assay [1]; 104% in assay [2]; -66.8% (active) in assay [3]; 48.2% in assay [4]; 45.2% in assay [5]; 25.3% in assay [6]. In addition, the growth is 69.6% in assay [7] and 62.4% in assay [8].
Turning to `CCCCCCCCCCCCCCCCCCOc1ccccc1CC(=O)OCC[N+]1(C)CCCCC1`, the growth was 66.9% in assay [1]; 58% in assay [2]; 57% in assay [3]; 68.3% in assay [4]; 51.1% in assay [5]; 30.2% in assay [6]. In addition, the growth was 40.3% in assay [7] and 86.5% in assay [8].
With `COC(=O)CNC(=O)c1ccc(NC(=O)c2[nH]c(C)c(Cl)c2Cl)c(O[C@H]2CCNC2)c1`, the growth in assay [1] was 101%; in assay [2], 102%; in assay [3], 105%; in assay [4] it was 103%; in assay [5] it was 105%; in assay [6], 96.1%. For the same compound, the values for the growth in assay [7] and in assay [8] were 115% and 104%, respectively.
Consider `COc1cc2c(c(OC)c1OC)C(=O)CC(c1cccc(C(=O)Nc3ccc(Br)cc3)c1)O2` (stereo not drawn), for which the growth in assay [1] is 20.3%; in assay [2] it was 34%; in assay [3], 30.3%; in assay [4], 85.8%; in assay [5] it was 42.9%; in assay [6], 46.6%. Moreover, the results for the growth in assay [7] and in assay [8] were 92.1% and 62.9%, respectively.
On to `O=C(Nc1cccc(Cn2c(=O)[nH]c3ccc(Oc4ncccn4)cc3c2=O)c1)c1cccc(Cl)c1`, for which the growth was 20.6% in assay [1]; 43.8% in assay [2]; 42.5% in assay [3]; 83.3% in assay [4]; 40.2% in assay [5]; 52.6% in assay [6]. The growth is 84.6% in assay [7] and 55% in assay [8].
For the compound `C/C=C(/C)C(=O)O[C@@H]1CC(C)(C)CC2C34OC(=O)[C@@]21CC[C@@]3(C)[C@]1(C)CCC2C(C)(C)C(=O)CC[C@]2(C)C1C[C@@H]4O` (stereo partly drawn), the growth in assay [1] was 46.8%; in assay [2], 43.3%; in assay [3], 70.9%; in assay [4] it was 38.8%; in assay [5], 66.7%; in assay [6], 29.5%. The growth is 73.1% in assay [7] and 51.5% in assay [8].
As for `NCCCCCNc1noc(Cc2c[nH]c3cc(Br)ccc23)n1`, the growth is 25.9% in assay [1]; 44.9% in assay [2]; -37% (active) in assay [3]; 18.6% in assay [4]; 23% in assay [6]; 64% in assay [7]. Further, in assay [8], the growth was 23.9%.
`NCCNc1ccc([N+](=O)[O-])cc1`: the growth in assay [1] is 106%; in assay [2] it was 103%; in assay [3], 113%; in assay [4], 112%; in assay [6] it was 98.8%; in assay [8], 115%.
Take `CC(C)(C)n1cc(-c2ccnc(NCCNS(=O)(=O)c3ccc(C(F)(F)F)cc3)c2)c(-c2ccccc2)n1`: the growth in assay [1] was 62.5%; in assay [2], 93.7%; in assay [3], 100%; in assay [4], 99.2%; in assay [6] it was 58.9%; in assay [7] it was 111%. In addition, the growth in assay [8] is 96.7%.
Take `COC(=O)c1cc(-c2ccc(OC)c(OC)c2)[nH]c1N/N=C/c1c(Cl)cccc1Cl`: the growth is 40.9% in assay [1]; 37.7% in assay [2]; -18.3% (active) in assay [3]; 21.3% in assay [4]; 14.5% in assay [6]; 53.2% in assay [7]. Moreover, the growth in assay [8] is 28.7%.
For `CCOC(=O)c1ccc2c(c1)c1c(C)c3cnccc3c(C)c1n2C`, the growth in assay [1] is -23.1% (active); in assay [2] it was -54% (active); in assay [3] it was -65.8% (active); in assay [4] it was -7.3% (active); in assay [6], -85.2% (active); in assay [7], -70.7% (active). The growth in assay [8] is -7.02% (active).
With `CC(C)n1cc(C2=C(c3cccc4ccccc34)C(=O)NC2=O)c2cc(Br)ccc21`, the growth was 90% in assay [1]; 92.6% in assay [2]; 61.6% in assay [3]; 46.7% in assay [4]; 35.4% in assay [6]; 52.1% in assay [7]. Further, the growth in assay [8] is 36.5%.
On to `O=C1NCCN1/N=C/c1c(Cl)n(Cc2ccc(Cl)cc2)c2ccccc12`, for which the growth is 113% in assay [1]; 79.2% in assay [2]; 85.6% in assay [3]; 108% in assay [4]; 89.5% in assay [6]; 95.9% in assay [7]. Further, the growth in assay [8] is 110%.
Regarding `CC/C(=C(/c1ccc(Cl)cc1)c1ccc(OCCN2CCCCCC2)cc1)c1ccccc1`, the growth in assay [1] was 68.5%; in assay [2] it was 114%; in assay [3] it was 90.5%; in assay [4], 44.7%; in assay [6] it was 62.7%; in assay [7] it was 97.8%. Further, the growth in assay [8] was 55%.
On to `O=C1/C(=C/c2ccc(Br)cc2)COc2ccc(O)cc21`, for which the growth in assay [1] was 80.6%; in assay [2], 79.2%; in assay [3], 75.6%; in assay [4], 1.35% (active); in assay [6] it was 16.9%; in assay [7], 89.8%. In addition, the growth in assay [8] was 26.8%.
